Reference: PubChem BioAssay (NCATS)
Inconclusive results are not listed. Where a call stands in place of a potency, no number is given. Calls of active or inactive are those of the source. Calls follow the shape of the dose curve; as a rule, active = well fitted inhibition curve with a large enough effect; inconclusive = small, poorly fitted or top-dose-only effect; inactive = flat fitted curve, though single readings scatter.

What follows are compounds tested on WaGa (assay: qHTS assay to identify novel small-molecules to repurpose for Merkel cell carcinoma treatment (AID 1296009; also: nearly all actives have a fitted effect of over 60% in size)). Settings: MCC and control cell lines, CellTiter-Glo viability, 72 h; series mostly up to 46 µM.
How it was run: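 Cells were treated for 72 hr at 37 degree celsius with compounds in 8- or 11-point dose response. Viability was read by CellTiter-Glo luminescence, normalized to no-cell (cytotoxicity) and DMSO controls.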
Potency is read from the fitted curve at half-maximal effect.

Structure (SMILES) | Potency
Cc1cc(C(=O)NOCCO)c(Nc2ccc(I)cc2F)n(C)c1=O | inactive
C[C@@]12C(=O)OC(=O)[C@@]1(C)C1CCC2O1 | 2960 nM (active)
C[C@H](NC(=O)C(C#N)=Cc1cccc(Br)n1)c1ccccc1 | inactive
OCc1ccccc1O[C@@H]1O[C@H](CO)[C@H](O)[C@H](O)[C@H]1O | inactive
C[C@H](CCC(=O)O)[C@H]1CCC2C3C[C@H](O)[C@@H]4C[C@H](O)CC[C@]4(C)C3CC[C@@]21C (stereo partly drawn) | inactive
NC(=O)c1ncn([C@@H]2O[C@H](CO)[C@@H](O)[C@@H]2O)c1O | inactive
CC(=CC(=O)Nc1ccccc1C(=O)O)c1ccc2ccccc2c1 | inactive
CC[C@H]1OC(=O)[C@H](C)[C@@H](O[C@H]2C[C@@](C)(OC)[C@@H](O)[C@H](C)O2)[C@H](C)[C@@H](O[C@@H]2O[C@H](C)C[C@H](N(C)C)[C@@H]2O)[C@](C)(OC)C[C@@H](C)C(=O)[C@H](C)[C@@H](O)[C@]1(C)O | inactive
CCCCCCCCCCCCc1ccc(S(=O)(=O)Nc2nncs2)cc1 | inactive
N#CNC(=NCCCCCCOc1ccc(Cl)cc1)Nc1ccncc1 | 3.3 nM (active)
CO[C@@H]1[C@@H](O)[C@H](O)[C@@H](n2c3c(Cl)cccc3c3c4c(c5c6cccc(Cl)c6[nH]c5c32)C(=O)NC4=O)O[C@@H]1CO | 166 nM (active)
O=C(O)CCCCC(CCSCc1ccccc1)SCc1ccccc1 (stereo not drawn) | 13200 nM (active)
C=C(C)[C@@H]1CC[C@]2(C)CC[C@]3(C)[C@H](CC[C@@H]4[C@@]5(C)CC[C@H](O)C(C)(C)[C@H]5CC[C@]43C)[C@@H]12 | inactive
